# High-throughput results deposited in PubChem by several laboratories.
# CF NFkB inh: inhibitors of PAF-induced NF-kB signaling, primary screen, cell-based, GFP fluorescence, uHTS; 360,000 compounds, 0.86% hits; inhibition, % at 5 µM; KKLEB NF-kB-GFP reporter, GFP fluorescence overnight;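 active = at least 50% inhibition at 5 µM, scaled per plate between neutral and stimulator controls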;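 also: PAF is a Pseudomonas aeruginosa culture filtrate used as stimulus; plate controls were PAF-stimulated DMSO wells for no effect and unstimulated DMSO wells for full effect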
# HIF-2a block: HIF-2a reporter inhibitors, primary screen, luminescence, 786-0 RCC cells; 786-0 RCC cells HIF-2a reporter, luciferase luminescence, overnight; 360,000 compounds, 0.72% hits; AID 624352, 2012; inhibition, % at 18.8 µM;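 active = inhibition of the luminescence signal of 40% or more relative to plate controls, in a single-dose primary screen at 18.75 µM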
# B2AR ag: beta2AR agonists driving receptor internalization, primary screen, cell-based, FAP fluorogen, flow cytometry. Beta-2 adrenergic receptor (Homo sapiens), P07550. Am2.2-beta2AR cells. response, % (test concentration not listed). 340,000 compounds, 0.43% hits;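 active = response above a set limit, near 3 SD of response in nonfluorescent compounds, cut at about 42% in these data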
# Target sequence (P07550 whole entry, looked up): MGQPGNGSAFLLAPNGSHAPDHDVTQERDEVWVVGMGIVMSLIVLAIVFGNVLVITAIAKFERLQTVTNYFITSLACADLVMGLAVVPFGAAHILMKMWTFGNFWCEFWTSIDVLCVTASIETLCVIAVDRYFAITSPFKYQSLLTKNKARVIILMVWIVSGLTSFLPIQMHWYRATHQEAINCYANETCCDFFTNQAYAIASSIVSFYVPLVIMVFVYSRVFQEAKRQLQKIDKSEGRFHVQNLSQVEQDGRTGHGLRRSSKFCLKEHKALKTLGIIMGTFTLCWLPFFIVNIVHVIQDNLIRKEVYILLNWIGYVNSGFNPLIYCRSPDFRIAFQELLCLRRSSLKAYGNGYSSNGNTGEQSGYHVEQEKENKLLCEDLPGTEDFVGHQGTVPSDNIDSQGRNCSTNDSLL
# KKLEB tox: cytotoxicity in KKLEB CF airway cells, primary screen, cytotoxicity control for CF NF-kB inhibitor project, cell-based, uHTS, fluorescence assay plates; KKLEB CF airway cells viability, ATPlite luminescence, overnight; hits give low values; cells stimulated with P. aeruginosa culture filtrate; 360,000 compounds, 0.36% hits; AID 602141, 2011; activity change (cytotoxicity), % at 5 µM;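 active = corrected activity change at or below -50% at 5 µM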
# Peg3 prom inh-1: Peg3 promoter-driven luciferase inhibitors, primary screen, cell-based, HeLa, luciferase luminescence | HeLa PEG-Prom luciferase reporter, overnight | inhibition, % at 20 µM | 360,000 compounds, 1.7% hits;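 active = inhibition of at least 50% at 20 µM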
# MITF TRPM1 inh: inhibitors of MITF-dependent TRPM1 promoter reporter, primary screen, cell-based, SK-MEL-5, single point, luciferase; inhibition, % at 12.5 µM; AID 488899, 2010; SK-MEL-5 TRPM1 promoter luciferase, 24 h; 330,000 compounds, 0.83% hits;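 active = mean inhibition across replicates of 60% or more, whatever share of single replicates reaches that level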
# Peg3 prom inh-2: Peg3 promoter reporter inhibitors, retest, confirmation, cell-based, HeLa, luciferase reporter, single concentration. inhibition, % at 20 µM. HeLa PEG-Prom luciferase reporter, luminescence, overnight. 1,300 compounds, 84% hits. shares compounds with Peg3 prom inh-1;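 active = at 20 µM dose, 40% or more inhibition averaged across four replicates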
# * hit, by the source's call; . = no result given. Shown are actives, neighbours in structure and some others; about 2.8% of the full set was active somewhere.
SMILES,CF NFkB inh,HIF-2a block,B2AR ag,KKLEB tox,Peg3 prom inh-1,MITF TRPM1 inh,Peg3 prom inh-2
Cc1sc2nc(C(C)C)nc(SCC(=O)NCc3ccco3)c2c1C,-6,21,-12,-10,59*,11,32
CC1(C(=O)NCc2cccc3ccccc23)CCN1C(=O)Cc1ccc(-c2ccccc2)cc1 (stereo not drawn),-19,-1,.,-11,53*,.,51*
COc1ccc(CCN2C(=O)C=CC2=O)cc1OC,6,55*,2,-4,96*,24,98*
Cc1ccccc1OCC(=O)Nc1cccc(C(=O)O)c1,11,92*,-6,-2,84*,92*,85*
CC(C)n1cnc2c(Nc3cccc(F)c3)nc(NCCO)nc21,11,-74,-11,-28,-44,-2,.
Cc1[nH]nc(S(=O)CC(=O)O)c1[N+](=O)[O-] (stereo not drawn),-17,24,4,-4,51*,-9,26
COc1ccccc1N1CCN(C(=O)C(Sc2ccccc2)c2ccccc2)CC1 (stereo not drawn),2,24,4,14,52*,14,41*
Cc1c(CN2CCC(CO)(CCOc3ccccc3)CC2)[nH]c2c(Cl)cccc12,24,6,5,-14,99*,6,99*
Cc1ccc(-n2nc3c(N4CCC(C(=O)NCCc5cccs5)CC4)nnc(C)c3c2C)cc1,33,8,9,-14,60*,89*,37
O/N=C(\c1ccc(Cl)cc1Cl)c1ncc(C(F)(F)F)cc1Cl,2,16,5,6,57*,-7,47*
CC(=O)NC(c1ccccc1)c1cc(Cl)c2cccnc2c1O (stereo not drawn),-4,16,2,13,51*,23,65*
Cc1ccc(Cl)cc1Nc1nc(-c2sc(NC(=O)c3ccco3)nc2C)cs1,-28,8,0,-13,90*,68*,88*
CC(C)n1nc(C(=O)Oc2cc(Cl)ccc2Cl)c2ccccc2c1=O,9,3,2,-13,54*,7,65*
COc1ccc(OC)c(CN2C(=O)CN(S(C)(=O)=O)CC2(C)C(=O)NCc2ccccc2)c1 (stereo not drawn),.,8,.,.,.,.,.
O=C(c1ccco1)N1CCN(C(c2ccccc2Cl)c2nnnn2Cc2cccs2)CC1 (stereo not drawn),9,19,10,-6,52*,3,58*
COc1ccc(-c2c[n+](CC(=O)c3ccccc3)c3n2CCCCC3)cc1,-8,18,-1,2,2,20,.
N/C(=N\OC(=O)c1ccccc1)C(Cc1ccccc1)C(=O)NOC(=O)c1ccccc1 (stereo not drawn),9,-40,19,-17,99*,62*,99*
O=C(Nc1ccc(Cl)cc1)Nc1cccc(C(=O)O)c1,-4,66*,-5,16,53*,80*,36
COc1ccc(/C=C2\SC(=S)N(CCCC(=O)Nc3cccc(C(=O)O)c3)C2=O)cc1OC,7,26,17,0,20,10,.
CCN(CC)CCn1c2ccccc2c2cnc(N)c(C#N)c21,27,36,-6,-4,91*,55,94*
C=CC[C@@H](CC(=O)N[C@@H](CO)Cc1ccccc1)C(=O)N[C@H](COC(=O)[C@@H](CC=C)CC(=O)OC(C)(C)C)Cc1c[nH]c2ccccc12,-21,-7,9,6,44,3,.
CCOC(=O)c1c(NC(=O)CSc2nnnn2-c2ccccc2OCC)sc2c1CC(C)(C)NC2(C)C,22,2,30,-7,79*,15,86*
COc1ccc(/C=C2\SC(=S)N(CCCC(=O)NNC(=O)c3ccccc3O)C2=O)cc1,6,90*,1,-1,71*,92*,72*
Cc1ccc2nc(-c3ccc(C#N)cc3)c(Cc3cccc(Cl)c3)n2c1,1,-122,.,-40,-63,.,.
O=C1c2ccccc2C(O)(c2ccccc2)N1C1CC1 (stereo not drawn),-3,5,5,-5,3,-8,.
SMILES,CF NFkB inh,HIF-2a block,B2AR ag,KKLEB tox,Peg3 prom inh-1,MITF TRPM1 inh,Peg3 prom inh-2
COc1ccccc1NC(=S)NC1CCCCCCCCCCC1,16,22,4,-17,55*,4,91*
O=C(O)CC1(C(=O)O)CC2C=CC1C2 (stereo not drawn),10,-5,.,9,-3,.,.
COc1ccc(-c2cc3c(c4c2ccn4C)C2CCC3O2)cc1OC (stereo not drawn),8,9,.,-3,13,.,.
O=C1C2C(c3ccccc3)CC=CC2[C@H](c2ccoc2)N1Cc1ccccc1 (stereo partly drawn),8,10,23,17,27,0,.
Nc1ncn([C@@H]2O[C@H](CO)[C@@H](O)[C@H]2O)c(=O)n1,40,-85,3,-14,72*,79*,50*
Cc1ccc(S(=O)(=O)NCC(c2ccco2)S(=O)(=O)c2ccccc2)cc1 (stereo not drawn),19,14,-6,1,0,0,.
CC(C)C[C@H](NC(=O)c1[nH]cnc1C(=O)Nc1ccccc1F)C(=O)OC(C)(C)C,13,27,.,-19,16,.,.
CC(C)(C)OC(=O)NCCCCCNC(=O)c1[nH]cnc1C(=O)N[C@@H](CCCCNC(=O)OC(C)(C)C)C(=O)OC(C)(C)C,-6,9,4,-1,11,6,.
COc1ccc(N2CCN(C(=O)COC(=O)c3cc(S(=O)(=O)N(C)C)ccc3N3CCCC3)CC2)cc1,0,11,6,5,2,6,.
CN(C)C(=O)c1cccc(-c2cnc3c(NC=O)cc(-c4ccc(N(C)C)cc4)cn23)c1,-8,-8,.,1,30,.,.
C[C@@H]1CN([C@H](C)CO)C(=O)CCCn2nncc2CO[C@H]1CN(C)S(C)(=O)=O,-17,4,.,3,-3,.,.
CCOc1ccc(NC(=O)Nc2cccc(C(=O)O)c2)cc1,-15,88*,-4,-1,85*,94*,75*
COc1ccc(-c2sc3ccccc3c2C#Cc2cncn2C)cc1,17,22,10,0,52*,-5,33
Clc1ccc2nc(C3CCCCC3)c(Cc3ccccc3)n2c1,-10,-4,.,-19,-5,.,.
O=C(OCC(=O)c1c[nH]c2ccccc12)c1ccc(OC(F)F)cc1,-45,11,.,5,-41,.,.
